Records with an inconclusive call do not appear. Entries that show only a call come without a potency. The source made the active and inactive calls. Calls come from the whole dose curve; as a rule, active = well fitted cell-killing curve with a large enough effect in the repeat runs; inconclusive = weak or mixed curves, or effect the other way; inactive = flat fitted curve, though single readings scatter.

The experiment in a line: Caspase-3/7 induction in HepG2 cells by small molecules, qHTS cell viability counter screen (AID 1346981). Note: nearly all actives have a fitted effect of over 30% in size. The conditions noted are these: CellTiter-Fluor fluorescence, 17 h; series mostly up to 92.4 µM. The source says: U.S. Tox21 Program National Center for Advancing Translational Sciences [NCATS] NIH Chemical Genomics Center [NCGC] U.S. Environmental Protection Agency [EPA] National Institutes of Environmental Health Sciences [NIEHS] National Toxicology Program [NTP] U.S. Food and Drug Administration [FDA] Tox21 Assay Overview: Apoptosis is a process of programmed cell death and plays a central role in the development of multicellular organisms. It is a highly regulated process and induces cell death by activating caspases, which are the members of cysteine aspartic acid-specific protease (caspase) family. Caspases involved in apoptosis are classified by their mechanism of action as initiator caspases (caspase-2, -8, -9 and -10) and executioner caspases (caspase-3, -6, and -7). Inhibition of apoptosis results in number of cancers, autoimmune diseases, inflammatory diseases and viral infection. To identify small molecule compounds that induce apoptosis, a homogeneous, luminescent Caspase-Glo 3/7 assay was used. Wild type HepG2 cells were used to screen Tox21 libraries for identifying caspase-3/7 activity inducers. Also cytotoxicity of the compounds was tested in parallel by measuring the cell viability using CellTiter-Fluor assay system in the same wells.
Tox21 Assay Protocol Summary: HepG2 cells were dispensed at 2,000 per well in 5uL of culture medium into white solid bottom 1536-well plates (Corning Life Sciences, Corning, NY) using a Multidrop Combi (Thermo Scientific, Waltham, MA) dispenser. The assay plates were incubated at 37 C and 5% CO2 for 5hr, and then 23nL of compounds dissolved in DMSO and positive control were transferred using a Pintool station ([…], San Diego, CA). The assay plates were incubated at 37C and 5% CO2 for 17hr. For cytotoxicity read, after 16hr incubation at 37C, 1uL CellTiter-Fluor reagent (Promega Corporation, Madison, WI) was added to each well of the assay plates using Flying Reagent Dispenser (FRD, Aurora Discovery, San Diego, CA). After 1hr incubation at 37C and 5% CO2, the fluorescence signal was quantified using a ViewLux plate reader (PerkinElmer, Shelton, CT).
In general terms: In qHTS, concentration-response curves come from the screen itself.
For the compound `COc1cc(Cl)ccc1Cl`, the Potency result was “inactive”. Take `Cc1ccsc1C(=CCCN1CCC[C@@H](C(=O)O)C1)c1sccc1C`: the Potency result is “inactive”.

Take `CC(C)CC(=O)OCc1ccccc1`: the Potency result is “inactive”. Then `CCN(CC)CC1CCCCN1CC(=O)N1c2ccccc2C(=O)Nc2cccnc21` (stereo not given), with “inactive”; and `Cc1ccc(C=O)s1`, with “inactive”; and `CCCC(CCC)(C(=O)OCC)C(=O)OCC`, with “inactive”.

Turning to `NC1=NCC2c3ccccc3Cc3ccccc3N12` (stereo not given), the Potency entry was “inactive”. `O=C1CCCCC1C1CCCCC1` (stereo not given): the Potency result is “inactive”. To `CC(C)C(=O)OCC(C)(C)C(O)C(C)C` (stereo not given) belongs “inactive”; to `C/C(=N\O)[C@@H](C)NCC(C)(C)CN[C@H](C)/C(C)=N/O`, “inactive”. As to `CC(=O)N[C@@H](CC(C)C)C(=O)O`, the Potency entry was “inactive”. For the compound `CN(CCCN1c2ccccc2CCc2ccccc21)CC(=O)c1ccc(Cl)cc1`, the Potency result was “inactive”. On to `CCCCCCCCCC/C=C/C#N`, for which the Potency result is “inactive”. In the case of `FC(F)(F)C(Cl)(Cl)Cl`, the Potency result is “inactive”. To `Cc1c(-c2ccccc2)oc2c(C(=O)OCCN3CCCCC3)cccc2c1=O` belongs “inactive”; to `OCCN(CCO)c1ccccc1`, “inactive”; to `CCN(CC)C(=O)N(CC)CC`, “inactive”. To `CN1CCN(C2=Nc3cc(F)ccc3Cc3ccccc32)CC1` belongs “inactive”. `CC(C)C(=O)OC/C=C/c1ccccc1`: the Potency result is “inactive”. Consider `Cc1nnc(SCC2=C(C(=O)O)N3C(=O)[C@@H](NC(=O)Cn4cnnn4)[C@H]3SC2)s1`, for which the Potency result is “inactive”. On to `CCCCNc1ccc(C(=O)OCCN(CC)CC)cc1`, for which the Potency result was “inactive”. To `CCCCN1C[C@H](O)[C@@H](O)[C@H](O)[C@H]1CO` belongs “inactive”; to `CCOc1ccccc1N`, “inactive”; to `Cc1ccc(C(C)C)cc1O`, “inactive”. `Clc1cccc(-c2cc(Cl)cc(Cl)c2)c1`: the Potency result is “inactive”. As to `CCCOc1ccc2c(c1)CC[C@@H]1[C@@H]2CC[C@]2(C)C(OC)CC[C@@H]12` (stereo not given in full), the Potency result is “inactive”. As for `CCN[C@H]1CN(CCCOC)S(=O)(=O)c2sc(S(N)(=O)=O)cc21`, the Potency entry is “inactive”.

In the case of `CC1=C2[C@H](/C=C(\C)C(=O)O)CC[C@@H](C)[C@H]2CC1`, the Potency entry was “inactive”. As for `CC(C)(CO)[C@@H](O)C(=O)NCCC(=O)O`, the Potency result is “inactive”. Then `CN(C)CC[C@@H](c1ccc(Cl)cc1)c1ccccn1`, with “inactive”; and `CCCN(CCC)C(=O)C(CCC(=O)O)NC(=O)c1ccccc1` (stereo not given), with “inactive”.

In the case of `O=C1CCCc2ccccc21`, the Potency entry was “inactive”.

As for `CC1=C(CC(=O)O)c2cc(F)ccc2/C1=C\c1ccc(S(C)(=O)=O)cc1`, the Potency entry was “inactive”. To `CCOc1ccc2nc(N)sc2c1` belongs “inactive”.

For the compound `O=C(O)[C@@H]1CSCN1`, the Potency entry was “inactive”. Then `Cc1c(C(=O)NCCO)[n+](=O)c2ccccc2n1[O-]`, with “inactive”; and `CCCCC1CCC(=O)O1` (stereo not given), with “inactive”; and `C=CCCC=C`, with “inactive”. Turning to `COC(=O)C(C)O` (stereo not given), the Potency result was “inactive”. For `COC(=O)N[C@H](C(=O)N[C@@H](Cc1ccccc1)[C@@H](O)CN(Cc1ccc(-c2ccccn2)cc1)NC(=O)[C@@H](NC(=O)OC)C(C)(C)C)C(C)(C)C`, the Potency entry was “inactive”.

The values above are taken from PubChem BioAssay (Tox21).
